Test results published in PubChem BioAssay AID1347426 (Functional Genomics Laboratory (NCATS/FGL), 2020).
Hit rate of the full screen: of about 31,000 sequences, about 1,400 (4.5%) were called active. This is one part of a sample in which actives are shown more often than they occur. A number with no mark means an inactive call.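 How the source made its calls: active means median seed-adjusted z-score above 1 or below -1; inactive means the rest.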

Assay: Novel Modifiers of Survival Motor Neuron (SMN) Protein: Gene Identification via Genome-wide siRNA Screen;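 further: luminescence tracks full-length SMN protein made from the SMN2 reporter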
Details: HEK293T SMN2-luciferase reporter, siRNA knockdown, 72 h; actives lie on both sides
Method in brief: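 siRNA screen, 10418 genes ×3 siRNAs; 1 pmol/well, lipid reverse transfection into HEK293T SMN2-luc reporter line. 72 h, 37 °C, 5% CO2; ONE-Glo readout. Data: neg-ctrl normalized, log10, MAD; hit = MAD >1.0 or < -1.0.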
With CGUCAAAUUUUUGCACAAATT against GPR176 the median seed-adjusted z-score was 0.0782.
For GGAGUGCACGAGACAUUCATT against FAH, the median seed-adjusted z-score was -0.0836.
CGAGAUCUCAAGUCUAACATT against ARAF showed a median seed-adjusted z-score of 0.535.
Work on GGAUGAUCAUGAGCGGCAATT against PHKG1 yielded a median seed-adjusted z-score of -0.153.
Sequence GAACCACUAUGAUCAUUGATT against DPYSL2 has a median seed-adjusted z-score of -0.569.
For CUCCCUCGGUUAUAAAGAUTT against SLC4A5, the median seed-adjusted z-score was 1.3 (active).
In the case of CGAGUUCUAUCUUGAGAAUTT against TEX13A, the median seed-adjusted z-score was -1.22 (active).
Work on CAAGGUAUUAUGCAACGUATT against FLG yielded a median seed-adjusted z-score of 0.221.
For CCUCAACUAUCAGAACAAUTT against KLF10, the median seed-adjusted z-score was 0.616.
GGAUCUAUCUCAUCAAACATT against NDUFC1 gave a median seed-adjusted z-score of 0.
Work on CGCAUACUCUCGCCCUGUATT against ZNHIT2 yielded a median seed-adjusted z-score of -0.339.
In the case of GAUUAUAUUUGUCCAGCUATT against ESR2, the median seed-adjusted z-score was -1.1 (active).
For CCAUCGUGGUAGAUCCGUUTT against CBL, the median seed-adjusted z-score was -0.417.
Sequence CCACACUGGUGAUAGACCATT against ZNF384 has a median seed-adjusted z-score of -0.132.
In the case of GGAUCCUGGUGAUAAGAGATT against QRICH1, the median seed-adjusted z-score was -1.04 (active).
With GCAGCAAAGGAAACCUAAATT against KLRC3 the median seed-adjusted z-score was 0.833.
For UGGUGUCGCUGGAGAAGUATT against GPX7, the median seed-adjusted z-score was -0.971.
In the case of GGAGAGACAUCGUCAGCUATT against AGXT, the median seed-adjusted z-score was 0.017.
With GGAACAUCGAAAUCGUGUATT against DDX6 the median seed-adjusted z-score was 1.12 (active).
With CGAUGGAGAUCAACGUGAATT against UBE2E2 the median seed-adjusted z-score was -1.77 (active).
For UGAACUACGUGACCGCGAATT against ELAVL1, the median seed-adjusted z-score was 0.316.
CGUAUACUAUUAUCACGUUTT against ATP6V0A1 showed a median seed-adjusted z-score of 0.103.
With GCAUUUCUUGGGUUGGUGATT against GABPA the median seed-adjusted z-score was 1.43 (active).
For GAUGGGUAAAUGUACAUAUTT against KCNIP4, the median seed-adjusted z-score was -0.401.
In the case of UAAUAAUUCUCACUCCUAATT against FZD5, the median seed-adjusted z-score was -0.129.
GCAAGUGGUUUGUCAGUAATT against B3GALT5 showed a median seed-adjusted z-score of 0.144.
GCUGGACCGUAAAAUUGAATT against PSMC4 gave a median seed-adjusted z-score of -0.361.
GAUCGAUUCAUACCAUAUATT against MCM8 showed a median seed-adjusted z-score of 0.279.
GAAUAUAACCUGCCGCUUUTT against CD44 showed a median seed-adjusted z-score of 0.
GACCUUAUAUGUGCAAGGATT against ZNF8 gave a median seed-adjusted z-score of 0.97.
Work on GCAGGGCAGUAAUCCUCAUTT against DLX6 yielded a median seed-adjusted z-score of 0.0275.
With GCAGUAGACUGAGCAGCAATT against TMTC4 the median seed-adjusted z-score was -1.16 (active).
Work on CACUAGUUCUAUGACCAUUTT against IMPG1 yielded a median seed-adjusted z-score of -0.252.
In the case of GUACUUACCUUGUGAGGCATT against VAV3, the median seed-adjusted z-score was 0.
With GCGUGGACCCAAAUCAAUATT against KARS the median seed-adjusted z-score was -0.152.
In the case of CAGAUGUUAUGGAUAUAAUTT against L2HGDH, the median seed-adjusted z-score was -0.346.
For GGCUCUUAAUAUUCGAAUATT against GPR22, the median seed-adjusted z-score was 0.705.
Sequence AGAUGUGACUGGCUGGUCATT against LCN12 has a median seed-adjusted z-score of 0.124.
For GAGCCUCCUCAAAUCCAAATT against SERPING1, the median seed-adjusted z-score was -0.244.
With CCACCGAGCUAACAUCUGATT against MFAP3L the median seed-adjusted z-score was 1.03 (active).
For CCACCAAUGUAGUCUAUCATT against PAPSS2, the median seed-adjusted z-score was -0.201.
In the case of GGAUGUGGUAGUACAGAAATT against PSMD2, the median seed-adjusted z-score was -1.44 (active).
With GCCCAAUACUUGCAAGUGATT against KCNA2 the median seed-adjusted z-score was -1.03 (active).
For GGAUCAUUCUCAACGGGAUTT against KCNV2, the median seed-adjusted z-score was -1.13 (active).
Work on GGACUCUCAUGAGUGCUGATT against ACP2 yielded a median seed-adjusted z-score of -0.00569.
GGCUGUAUGAGCACCGUUATT against TGIF1 showed a median seed-adjusted z-score of 0.303.
Work on GAUAUUGCACAAAUCUAUATT against UBE2D1 yielded a median seed-adjusted z-score of 0.508.
Sequence ACAUCGUAGUGGGACGAAUTT against EXOSC2 has a median seed-adjusted z-score of -0.0798.
For CUCCAUUCCUGGUAUAGAATT against XRCC5, the median seed-adjusted z-score was -1.11 (active).
In the case of CUCCUAAAGUGCAUCGCAATT against GUF1, the median seed-adjusted z-score was 0.119.
For CAUCAGCUUCCGCAACUUUTT against LRP3, the median seed-adjusted z-score was -1.05 (active).
Work on GAUCGAUAUCUUUACAAGATT against SLK yielded a median seed-adjusted z-score of 0.0479.
CUGGAAGUGUUAUUCCUAATT against FOXD4L1 gave a median seed-adjusted z-score of 0.271.
For GAGUCUAUCUUGAUAAUCUTT against PPWD1, the median seed-adjusted z-score was -0.341.
GGAACUGUUUAUAAGGGUATT against RAF1 gave a median seed-adjusted z-score of 0.
Sequence UCACUUUCCCUGUAAAUAUTT against CD84 has a median seed-adjusted z-score of 0.629.
Sequence GACCUGCCGUGAUAUCGUUTT against PSMA3 has a median seed-adjusted z-score of -0.81.
CUCACCUACUGGAACCUGATT against ZBED4 showed a median seed-adjusted z-score of -0.553.
For GCAUCGCAAGAGCUGCAAATT against DPYD, the median seed-adjusted z-score was -0.112.
With CGAAUGCAUCAGAUCAACATT against UBA2 the median seed-adjusted z-score was 0.694.
AGAUGGAAGCGAAAACUGATT against NFATC1 showed a median seed-adjusted z-score of 0.00712.
CAACCACCAUCUGACCUUUTT against MMP15 gave a median seed-adjusted z-score of -0.0489.
For CCCACUACAGAAGACUUAUTT against SLC4A1, the median seed-adjusted z-score was -0.861.
For GCAUUGAGAUGUUCCACAATT against TUFM, the median seed-adjusted z-score was 1.07 (active).
GGAGCAGUAUUGACAACAATT against NUFIP1 gave a median seed-adjusted z-score of -0.673.
For GCAGUACAGUGAAUGCCGATT against AKAP8, the median seed-adjusted z-score was -0.252.
Work on GCAAGUACCUGUAAUUGAATT against KLF3 yielded a median seed-adjusted z-score of 0.628.
With CAUCUUUCCUAAAGAGUUUTT against POLR2D the median seed-adjusted z-score was -3.79 (active).
AGAGAUCACCGAUUACAGATT against ISG20 showed a median seed-adjusted z-score of 0.0209.
Sequence AGAUGGUCCAAGAUCCAGATT against CHRM4 has a median seed-adjusted z-score of -0.856.
With GGGUAACCACUGACAUUCATT against SUPT5H the median seed-adjusted z-score was -4.02 (active).
For CCGGCUUCCUCAUUACCUUTT against SLC2A14, the median seed-adjusted z-score was -1.09 (active).
In the case of CUCAAUCCAUAGUAAGUAUTT against ZNF678, the median seed-adjusted z-score was 0.172.
Work on GGUUGAAAAGGAGUGCAAATT against CACYBP yielded a median seed-adjusted z-score of -0.33.
With GGAGGGAUGGUUACUGUUATT against TOX4 the median seed-adjusted z-score was 0.
For GCUCGAUUAACAAAAUAUATT against SLC30A5, the median seed-adjusted z-score was 0.401.
CUAUUUCCCUGCCUUCGAATT against GSTA3 gave a median seed-adjusted z-score of 0.334.
GAGUUAGGGAAAAAGCGUATT against ANK3 showed a median seed-adjusted z-score of 0.0252.
Work on GGAUCUUCGUGAAGUAUUUTT against TRA2A yielded a median seed-adjusted z-score of -0.187.
Sequence CAUGAUACAGGGAAUAAAATT against ZNF619 has a median seed-adjusted z-score of -0.536.
Work on GGACUUUGAGGAAACGGAATT against BRD8 yielded a median seed-adjusted z-score of -0.133.
Work on CCAAUACAGUGGACAGUUATT against EMR1 yielded a median seed-adjusted z-score of 0.255.
GAGGCAGUCUUAAAAUGGATT against RAB32 gave a median seed-adjusted z-score of -0.112.
In the case of GACACGAUUCUUUACCAAATT against CHEK1, the median seed-adjusted z-score was -5.1 (active).
For AAUUUUCCUGUGAUAGAAATT against PATE1, the median seed-adjusted z-score was 1.21 (active).
In the case of AGAAAGUACUGCACAGAGATT against PCDH8, the median seed-adjusted z-score was -1.03 (active).
AGAAAUGUCUUGUAGUGAATT against SYT14L showed a median seed-adjusted z-score of 0.2.
CAGUUUCAACUUUAUCAGATT against RNF144B gave a median seed-adjusted z-score of 0.642.
AGGAGACUCUUUGCUACAATT against MRGPRX1 showed a median seed-adjusted z-score of -0.188.
In the case of CCGCUGAGGUGACAACAAATT against XRCC5, the median seed-adjusted z-score was -1.11 (active).
For GGAAGACAAUUGCUAAGGUTT against TRO, the median seed-adjusted z-score was 2.04 (active).
GCCUAAACAGUGACCGAUUTT against BDH1 gave a median seed-adjusted z-score of -0.0253.
Sequence CUGUUCCAGUUGUGGCUCUTT against KRTAP5-1 has a median seed-adjusted z-score of 0.
With AGACAAUCGUCAUGCAAUUTT against CDC37 the median seed-adjusted z-score was 0.
Work on GCAGAGCAAUGGGAGAGAATT against EPHB4 yielded a median seed-adjusted z-score of -0.143.
In the case of GAUGAUAGCCAAACCCUCATT against ZNF626, the median seed-adjusted z-score was 0.185.
AUAUAACUGCUGAUCUAGATT against SPCS3 showed a median seed-adjusted z-score of 0.417.
Work on CCCUGUCCUUAGCACUCUATT against GFI1B yielded a median seed-adjusted z-score of 0.154.
GGAGCAUUCUCAUUCGAGATT against CSTF3 gave a median seed-adjusted z-score of 0.0879.
For CGUUCCUAAGCUACAAGAATT against TMPRSS9, the median seed-adjusted z-score was 0.106.
With GGAAGAUUCAGUUAACAUUTT against NUDT3 the median seed-adjusted z-score was 0.674.
For CCACGUCACCAGUACUAUATT against UBA1, the median seed-adjusted z-score was 1.34 (active).
Sequence CGUGUACCCGUUUGACUUUTT against SGSH has a median seed-adjusted z-score of 0.383.
In the case of GAAUCUGGUGGGCCCUUUATT against POFUT2, the median seed-adjusted z-score was -0.86.
In the case of GGGUCAUACGAAUACCGAUTT against VIPR2, the median seed-adjusted z-score was 0.706.
GCUCAGCAUUGUCUGCAAATT against RNASE6 gave a median seed-adjusted z-score of 0.832.
CAAGGGUUUUCUUACAAUATT against GNA13 showed a median seed-adjusted z-score of 0.
UGGAGUAUCCUAUCAUGUATT against MGST3 gave a median seed-adjusted z-score of -0.0509.
CCAGGAGCGAUAACAGUAATT against DAZAP1 showed a median seed-adjusted z-score of 0.
